In PubChem BioAssay (NCI):
The panel holds about 79,000 compounds, 15% with a hit somewhere; the sample as a whole holds those more often. Unmarked numbers belong to inactive results. Activity calls are given as the source filed them. Cut-off read from the data, not from the text of the source: active = growth inhibition above about 70%; inactive = the rest.

Columns and labels:
[1] = NCI Yeast Anticancer Drug Screen. Data for the wt1 strain (AID 149);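 note: 0% = growth of vehicle-treated wt1 cultures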; settings: S. cerevisiae wt1 strain (SPY 50644) growth inhibition, hits give high values
How it was run: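 Vehicle-normalised growth inhibition; strain wt1; compound exposure.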

[2] = NCI Yeast Anticancer Drug Screen. Data for the rad50EPP+ strain (AID 151);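 note: 0% = growth of vehicle-treated control cultures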; settings: S. cerevisiae rad50 mutant strain, hits give high values
How it was run: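 One strain with a rad50 alteration (rad50EPP+) was compound-treated, its growth then compared to that of vehicle controls.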

[3] = NCI Yeast Anticancer Drug Screen. Data for the mgt1 strain (AID 153); settings: S. cerevisiae mgt1 mutant growth inhibition, hits give high values
How it was run: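 After exposure of the mgt1 yeast mutant to compound, growth was measured and reported as inhibition compared with vehicle controls.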

[4] = NCI Yeast Anticancer Drug Screen. Data for the rad50 strain (AID 155);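 note: 0% = growth of vehicle-only cultures of the same strain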; settings: S. cerevisiae rad50 strain growth inhibition, hits give high values
How it was run: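 A DNA repair-deficient yeast mutant serves as the test organism; compound-induced growth inhibition is calculated against vehicle-treated cells.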

[5] = NCI Yeast Anticancer Drug Screen. Data for the mec2-1 strain (AID 157); settings: S. cerevisiae mec2-1 strain, hits give high values
How it was run: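 Test agents were screened against the mec2-1 yeast strain, with defined DNA repair or cell cycle alteration. Growth was scored as inhibition against vehicle-only controls.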

[6] = NCI Yeast Anticancer Drug Screen. Data for the rad14 strain (AID 159);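 note: 0% = growth of vehicle-treated control cultures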; settings: S. cerevisiae rad14 strain growth inhibition, hits give high values
How it was run: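 Vehicle-treated cultures served as the baseline for growth inhibition of a DNA repair-mutant yeast strain exposed to each compound.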

[7] = NCI Yeast Anticancer Drug Screen. Data for the sgs1 mgt1 strain (AID 161);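 note: 0% = growth of cultures given vehicle only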; settings: S. cerevisiae sgs1 mgt1 strain, hits give high values
How it was run: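 Mutant yeast exposed to compound; growth scored against vehicle-only wells.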

[8] = NCI Yeast Anticancer Drug Screen. Data for the CLN2oe strain (AID 163);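 note: 0% = growth of vehicle-only control cultures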; settings: S. cerevisiae CLN2oe strain, hits give high values
How it was run: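 Here, growth inhibition in a cell-cycle-altered yeast strain after compound exposure was quantified against vehicle control growth.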

[9] = NCI Yeast Anticancer Drug Screen. Data for the cln2 rad14 strain (AID 165);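 note: 0% = growth equal to vehicle treated cultures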; settings: S. cerevisiae cln2 rad14 strain, hits give high values
How it was run: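 Growth of compound-exposed yeast (cln2 rad14 genotype) measured and expressed as inhibition relative to vehicle.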

[10] = NCI Yeast Anticancer Drug Screen. Data for the bub3 strain (AID 167); settings: S. cerevisiae bub3 mutant strain, hits give high values
How it was run: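 Inhibition values come from growth of compound-treated mutant yeast normalised to vehicle-treated controls.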

[11] = NCI Yeast Anticancer Drug Screen. Data for the wt2 strain (AID 169);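 note: 0% = growth of vehicle-treated yeast cultures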; settings: S. cerevisiae wt2 strain growth inhibition, hits give high values
How it was run: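 Genetically defined yeast strains from a DNA-repair/cell-cycle panel were used. Compound-exposed yeast growth was measured, and the inhibition was calculated relative to vehicle treatment.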

[12] = NCI Yeast Anticancer Drug Screen. Data for the mlh1 strain (AID 171);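 note: 0% = growth of vehicle-treated control cultures of the same strain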; settings: S. cerevisiae mlh1 strain growth inhibition, hits give high values
How it was run: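 Here the genetically defined yeast mutant is grown with each compound, and the extent to which its growth falls below that of vehicle-exposed cells is reported.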

[13] = NCI Yeast Anticancer Drug Screen. Data for the mlh1 rad18 strain (AID 175); settings: S. cerevisiae mlh1 rad18 strain growth inhibition, hits give high values
How it was run: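 In this whole-cell yeast screen, a strain with altered DNA damage repair is challenged with compound, and its growth is measured against matched vehicle-treated controls.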

[14] = at 5.0 µM (retest, dose inferred, filed as 0.5)
[15] = at 50.0 µM (retest, dose inferred, filed as 5.0)

With CCCOC(=O)C(F)C(Br)C(=O)OCCC (stereo not drawn) the growth inhibition ([1]; at 1.2 µM) was 42%, the growth inhibition ([1]; at 3.7 µM) was 95% (active) and the growth inhibition ([1]; at 11.0 µM) was 98% (active). For the same compound, the growth inhibition ([1]; at 33.0 µM) was 97% (active), the growth inhibition ([1]; at 100.0 µM) was 99% (active) and the growth inhibition ([2]; at 1.2 µM) was 33%. For the same compound, the growth inhibition ([2]; at 3.7 µM) was 28%, the growth inhibition ([2]; at 11.0 µM) was 94% (active) and the growth inhibition ([2]; at 33.0 µM) was 98% (active). For the same compound, the growth inhibition ([2]; at 100.0 µM) was 98% (active), the growth inhibition ([3]; at 1.2 µM) was 54% and the growth inhibition ([3]; at 3.7 µM) was 90% (active). The growth inhibition ([3]; at 11.0 µM) was 97% (active), the growth inhibition ([3]; at 33.0 µM) was 98% (active) and the growth inhibition ([3]; at 100.0 µM) was 99% (active). For the same compound, the growth inhibition ([4]; at 1.2 µM) was 58%, the growth inhibition ([4]; at 3.7 µM) was 90% (active) and the growth inhibition [4, 14] was 44%. The growth inhibition ([4]; at 11.0 µM) was 97% (active), the growth inhibition ([4]; at 33.0 µM) was 97% (active) and the growth inhibition [4, 15] was 98% (active). For the same compound, the growth inhibition ([4]; at 50.0 µM) was 89.8% (active), the growth inhibition ([4]; at 100.0 µM) was 99% (active) and the growth inhibition ([5]; at 1.2 µM) was 71% (active). The growth inhibition ([5]; at 3.7 µM) was 97% (active), the growth inhibition [5, 14] was 67% and the growth inhibition ([5]; at 11.0 µM) was 97% (active). The growth inhibition ([5]; at 33.0 µM) was 98% (active), the growth inhibition [5, 15] was 100% (active) and the growth inhibition ([5]; at 50.0 µM) was 92% (active). The growth inhibition ([5]; at 100.0 µM) was 99% (active), the growth inhibition ([6]; at 1.2 µM) was 21% and the growth inhibition ([6]; at 3.7 µM) was 67%. For the same compound, the growth inhibition ([6]; at 11.0 µM) was 97% (active), the growth inhibition ([6]; at 33.0 µM) was 97% (active) and the growth inhibition ([6]; at 100.0 µM) was 100% (active). For the same compound, the growth inhibition [7, 14] was 21%, the growth inhibition [7, 15] was 98% (active) and the growth inhibition ([7]; at 50.0 µM) was 91.9% (active). The growth inhibition ([8]; at 1.2 µM) was 48%, the growth inhibition ([8]; at 3.7 µM) was 87% (active) and the growth inhibition ([8]; at 11.0 µM) was 97% (active). The growth inhibition ([8]; at 33.0 µM) was 97% (active), the growth inhibition ([8]; at 100.0 µM) was 98% (active) and the growth inhibition [9, 14] was 11%. The growth inhibition [9, 15] was 70% (active), the growth inhibition ([9]; at 50.0 µM) was 90.7% (active) and the growth inhibition ([10]; at 1.2 µM) was 38%. For the same compound, the growth inhibition ([10]; at 3.7 µM) was 82% (active), the growth inhibition [10, 14] was 30% and the growth inhibition ([10]; at 11.0 µM) was 93% (active). For the same compound, the growth inhibition ([10]; at 33.0 µM) was 96% (active), the growth inhibition [10, 15] was 99% (active) and the growth inhibition ([10]; at 50.0 µM) was 90.5% (active). The growth inhibition ([10]; at 100.0 µM) was 96% (active), the growth inhibition ([11]; at 1.2 µM) was 57% and the growth inhibition ([11]; at 3.7 µM) was 98% (active). For the same compound, the growth inhibition ([11]; at 11.0 µM) was 98% (active), the growth inhibition ([11]; at 33.0 µM) was 98% (active) and the growth inhibition ([11]; at 100.0 µM) was 100% (active). For the same compound, the growth inhibition ([12]; at 1.2 µM) was 40%, the growth inhibition ([12]; at 3.7 µM) was 92% (active) and the growth inhibition ([12]; at 11.0 µM) was 98% (active). The growth inhibition ([12]; at 33.0 µM) was 97% (active), the growth inhibition ([12]; at 100.0 µM) was 99% (active) and the growth inhibition [13, 14] was 93% (active). For the same compound, the growth inhibition [13, 15] was 98% (active) and the growth inhibition ([13]; at 50.0 µM) was 89% (active).
